HPGD inh – blocks human HPGD enzyme activity; P15428; purified HPGD, NADH fluorescence kinetic, PGE2 substrate; Potency, µM, inactives show at the highest dose activity change, negative = inhibition, actives largely listed as inhibitors; actives 4.3% (n = 150,000); AID 894; also: potency is read from the fitted curve at half-maximal effect
Target sequence (P15428 whole entry, looked up): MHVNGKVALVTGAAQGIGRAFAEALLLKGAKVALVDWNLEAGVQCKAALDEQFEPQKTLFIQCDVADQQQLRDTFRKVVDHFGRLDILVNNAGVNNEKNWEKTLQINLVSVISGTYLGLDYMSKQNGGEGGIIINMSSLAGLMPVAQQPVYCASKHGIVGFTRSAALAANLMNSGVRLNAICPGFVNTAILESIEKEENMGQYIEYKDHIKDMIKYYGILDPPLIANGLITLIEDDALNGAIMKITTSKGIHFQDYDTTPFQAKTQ
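20 nM HPGD preincubated 15 min at room temperature with compound in 50 mM Tris-HCl pH 8, 0.01% Tween 20. Started with 1 mM NAD+ and 30 uM prostaglandin E2; NADH fluorescence (360/450 nm) read 5 times over 30-s intervals, last minus first.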
ALOX12 inhib – 12-hLO (ALOX12) enzyme inhibition. AID 1452. P18054. Potency, µM (top dose mostly 57.1 µM), for the others: top-dose activity change, negative = inhibition, actives largely listed as inhibitors. actives 0.12% (n = 150,000). purified 12-hLO, xylenol orange hydroperoxide absorbance; active = well fitted inhibition curve with a large enough effect; inconclusive = small, poorly fitted or top-dose-only effect; also: potency is read from the fitted curve at half-maximal effect; nearly all actives have a fitted effect of over 55% in size
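Hydroperoxide output read as Fe(III)-xylenol orange absorbance, 573-to-405 nm ratio, after 30 min reaction with 40 uM arachidonic acid. Enzyme: 150 nM purified human 12hLO, 15 min compound preincubation; 25 mM Hepes pH 7.0, room temperature.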
PNC assembly inh – inhibitors of perinucleolar compartment assembly; PC3M PTB-GFP, PNC prevalence imaging, 16 h; active compounds read low; activity change (PNC), negative = inhibition, % at 10 µM; actives 3.1% (n = 140,000);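 active = readout at or below -70, meaning at least 70% loss of cells showing the perinucleolar compartment, a nuclear body marking cancer cells; inconclusive = readout between -30 and a set limit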;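 also: plate controls were DMSO wells for no effect and camptothecin positive control wells for full effect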
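Read-out is percentage of cells bearing a perinucleolar compartment, from automated 20x imaging of fixed, Hoechst-stained PC3M PTB-GFP cells. Cells were seeded 4 h, then exposed 16 h to compound (23 nl of library stock) in duplicate plates.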
Lamin A splicing – LMNA splicing modulation; actives 0.01% (n = 200,000); Potency, µM (highest dose often 46.1 µM), for inactives: at the highest dose ratio change, negative = inhibition, usual class: inhibitors; HeLa LMNA splicing GFP/RFP minigene ratio, 48 h; active = well fitted inhibition curve with a large enough effect in the signal ratio, with a control signal flat, not every such curve was filed as active; inconclusive = small, poorly fitted or top-dose-only effect, or effect the other way, or a change in a side signal; the % refers to the signal ratio; also: potency is read from the fitted curve at half-maximal effect
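S3 HeLa cells stably expressing lamin A-EGFP splicing minigene plus DsRed2, 600 cells/well, 48 h compound exposure at 37C. Laser-scanning cytometry; analysed as GFP (500-530 nm)/RFP (575-640 nm) total intensity ratio; 0.5% DMSO vehicle.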
ALDH1A1 block – inhibitors of human aldehyde dehydrogenase 1A1 | P00352 | actives 7.3% (n = 220,000) | Potency, µM (series often up to 75.3 µM), for the others: at the top dose activity, negative = inhibition, hits mostly inhibitors | Purified ALDH1A1, NADH fluorescence, propionaldehyde substrate;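 also: potency is read from the fitted curve at half-maximal effect; plate controls were no enzyme wells and a reference inhibitor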
Starred values were filed as active, the others as inactive; [ ] = remark or other dose. The list is not random: actives were taken first. Their share in the collection is about 10%. Unless noted, calls follow the shape of the dose curve; as a rule, active = well fitted inhibition curve with a large enough effect (not every such curve was filed as active); inconclusive = small, poorly fitted or top-dose-only effect, or another doubt; inactive = no such curve, though single readings can be large or run the other way. Unless noted, % is scaled to controls: 0 for no effect and ±100 for the full control effect.

`Cc1ccc(/C=N/NC(=O)c2cc(C3CC3)nc3ccccc23)o1` gave HPGD inh -19.8%, ALOX12 inhib -3.1%, PNC assembly inh -108.4*, Lamin A splicing inconclusive and ALDH1A1 block -1.8%.
Screening CC1CCCCC1NC(=O)c1cn(C)c2ccc(S(=O)(=O)N3CCCC3)cc2c1=O (configuration not stated) returned HPGD inh -1.9%, ALOX12 inhib 2.0%, PNC assembly inh -15.0, Lamin A splicing 9.4% and ALDH1A1 block 12.6µM*.
`COc1ccc(-c2noc(-c3ccccc3-c3ccccc3)n2)cc1` gave HPGD inh -4.5%, ALOX12 inhib -4.8%, PNC assembly inh 26.0, Lamin A splicing inconclusive and ALDH1A1 block -3.6%.
For CC(=O)/C(=N/Nc1ccccc1)N1CCOCC1 the results were HPGD inh -20.5%, ALOX12 inhib 2.1%, PNC assembly inh inconclusive, Lamin A splicing 8.6% and ALDH1A1 block -4.4%.
O=C(Nc1cccc2nsnc12)c1cccnc1 was read as HPGD inh -20.4%, ALOX12 inhib 0.4%, PNC assembly inh 27.6, Lamin A splicing -10.1% and ALDH1A1 block inconclusive.
COC(=O)c1ccc(=O)n(Cc2ccco2)c1 was read as HPGD inh -7.2%, ALOX12 inhib 1.3%, PNC assembly inh inconclusive, Lamin A splicing -8.8% and ALDH1A1 block -12.7%.
Screening CC(C)Cn1c(-c2csc(C(C)C)c2)n[nH]c1=S returned Lamin A splicing -9.9%[9.22 µM] and ALDH1A1 block inconclusive.
`C[N+]1(C)CCc2cc3c(cc2[C@@H]1[C@@H]1C(=O)Oc2c1ccc1c2OCO1)OCO3` gave HPGD inh -3.8%, ALOX12 inhib -6.6% and ALDH1A1 block 7.0%.
For COc1ccc(N=C2S/C(=C\c3ccco3)C(=O)N2CC(C)C)cc1 the results were HPGD inh -1.1%, ALOX12 inhib -3.4%, PNC assembly inh -18.5, Lamin A splicing 8.1% and ALDH1A1 block inconclusive.
Cc1ccc2c(c1)C=CC(C#N)N2C(=O)c1ccccc1 (configuration not stated) was read as HPGD inh 1.8%, ALOX12 inhib 1.2%, PNC assembly inh -88.2*, Lamin A splicing inconclusive and ALDH1A1 block -16.6%.
For COc1ccc(C(=O)CCC(=O)Nc2cccc(C(C)=O)c2)cc1 the results were Lamin A splicing -5.4%[46 µM].
`Cc1ccc(C(=O)OCc2cc(=O)n3nc(-c4cccs4)sc3n2)cc1` gave Lamin A splicing 5.8%[46 µM].
c1cncc(-c2nc(N3CCCCCC3)c3ccccc3n2)c1 was read as HPGD inh -19.5%, ALOX12 inhib -11.7%, PNC assembly inh 0.8, Lamin A splicing inconclusive and ALDH1A1 block 1.41µM*.
C=CCC1CCCC(=O)N2CCCC12 (configuration not stated) was read as HPGD inh -8.5%, ALOX12 inhib -1.3%[0.00818 µM] and ALDH1A1 block -3.2%[120 µM].
For CC(C)CCCNc1nc(N2CCOCC2)nc(N2CCOCC2)n1 the results were HPGD inh -3.3%, ALOX12 inhib -0.2%, PNC assembly inh 45.3, Lamin A splicing -11.7% and ALDH1A1 block -0.1%.
Screening COc1ccc(-c2nc(CSCC(=O)NCc3ccc4c(c3)OCO4)c(C)o2)cc1OC returned HPGD inh inconclusive, ALOX12 inhib -4.1%, PNC assembly inh -92.0*, Lamin A splicing inconclusive and ALDH1A1 block 1.1%.
COc1cccc(-c2csc(N3CCN(C(=O)C4CCCCC4)CC3)n2)c1 was read as HPGD inh -5.5%, ALOX12 inhib -5.2%, PNC assembly inh 30.0, Lamin A splicing inconclusive and ALDH1A1 block 12.6µM*.
Screening O=C(N/C=C/c1ccccc1)Nc1ccc(Cl)cc1 returned HPGD inh -14.5%, ALOX12 inhib -21.3%, PNC assembly inh 17.0, Lamin A splicing inconclusive and ALDH1A1 block inconclusive.
For CCOC(=O)c1c(C)cc(OC)cc1O the results were HPGD inh inconclusive, ALOX12 inhib -1.5% and ALDH1A1 block -12.7%.
Screening CC(=O)C1=C(C)NC(SCC(=O)c2ccc(F)cc2)=C(C#N)C1c1ccco1 (configuration not stated) returned HPGD inh 25.1µM*, ALOX12 inhib -16.2%, PNC assembly inh -19.3, Lamin A splicing 7.7% and ALDH1A1 block 12.6µM*.
`CC1OC(n2cc(F)c(=O)[nH]c2=O)C(O)C1O` (configuration not stated) gave HPGD inh -8.5%, ALOX12 inhib -2.3%, Lamin A splicing inconclusive and ALDH1A1 block 3.1%.
Screening CCOC(=O)Nc1nc(-c2ccccc2)c(C)s1 returned HPGD inh -19.5%, ALOX12 inhib -2.8%[11.4 µM] and ALDH1A1 block inconclusive.
Screening O=C(COC(=O)C1CC(=O)N(Cc2ccco2)C1)c1ccc(OC(=O)c2ccco2)cc1 (configuration not stated) returned HPGD inh 17.8µM*, ALOX12 inhib -2.4%, PNC assembly inh -11.1, Lamin A splicing -3.4% and ALDH1A1 block 1.58µM*.
Screening COc1ccccc1N1CCN(C(=O)Cn2c(=O)n3nc(-c4cccc(C)c4)nc3c3ccccc32)CC1 returned Lamin A splicing 0.5%[46 µM].
For Cc1cc(F)ccc1S(=O)(=O)NCC(c1ccco1)S(=O)(=O)c1cccs1 (configuration not stated) the results were Lamin A splicing -24.7%[46 µM].
Screening CC(=O)c1cc(C(=O)N2CCCC(CCC(=O)N(C)CCc3ccccn3)C2)cs1 (configuration not stated) returned ALDH1A1 block -5.2%.
For COc1ccc(NC(=O)CNS(=O)(=O)c2cccc3nonc23)c(OC)c1 the results were HPGD inh inconclusive, ALOX12 inhib -7.0%, PNC assembly inh inconclusive, Lamin A splicing 0.3% and ALDH1A1 block 12.6µM*.
`Cc1ccc(Nc2nc(N)nc(CN3CCN(C(=O)c4ccco4)CC3)n2)cc1Cl` gave HPGD inh -25.2%, ALOX12 inhib -14.0%, PNC assembly inh -4.8, Lamin A splicing 11.4% and ALDH1A1 block 7.94µM*.
Screening CCCNC(=O)CCCCn1c(=S)[nH]c2c([nH]c3ccc(OC)cc32)c1=O returned Lamin A splicing 24.9%[46 µM] and ALDH1A1 block 0.3%.
For CCOC(=O)c1ccccc1NC(=O)N1CCN(Cc2cc(=O)n3nc(-c4ccccc4)sc3n2)CC1 the results were Lamin A splicing -1.8%[46 µM].
c1ccc(-c2nc3ccccc3nc2-c2ccccn2)nc1 was read as HPGD inh -14.5%, ALOX12 inhib 3.8%, PNC assembly inh -85.6*, Lamin A splicing 6.8% and ALDH1A1 block 3.0%.
`COC(=O)N1c2ccccc2C23[C@@H]4CN5CCC[C@]6(CCC12C(O)(C6)C4=O)[C@H]53` gave HPGD inh -1.8% and ALDH1A1 block 4.0%.
Screening COc1ccc(C(=O)NC(=S)NNC(=O)c2cnccn2)cc1OC returned HPGD inh -19.3%, ALOX12 inhib -0.6%, PNC assembly inh inconclusive, Lamin A splicing inconclusive and ALDH1A1 block 28.2µM*.
